Unmarked numbers belong to inactive results.

In assay [1] the test system is Falciformispora senegalensis CBS197.79. Kind of assay: growth relative to untreated control; higher = less inhibition, active = 20 or less. Put shortly: (§1)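 In 96-well plates, suspended hyphal fragments of M. mycetomatis MM55 or F. senegalensis CBS197.79 were exposed to compound at 100 or 25 µM for 7 days at 37 °C. The suspension medium was colourless RPMI 1640 with L-glutamine and MOPS, adjusted to 68–72% transmission at 660 nm. Viability was measured with MTS (2 h, 490 nm) or resazurin (600 nm). Growth means metabolic activity compared with the untreated growth control after blank correction of both with medium plus dye.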

Assay [2] has as its system Madurella mycetomatis MM55. The description is as above. An outline of the steps: as §1

As to `CNCc1[cH-]ccc1CNc1ccnc2cc(Cl)ccc12.[Fe+2].c1cc[cH-]c1`, the growth in assay [1] (25 µM) was 10.2% (active); in assay [1] (100 µM) it was 14.6% (active); in assay [2] (25 µM), 2.78% (active); in assay [2] (100 µM), 2.49% (active).

`Oc1nc2ccccc2n1C1CCN(CCCC(c2ccc(F)cc2)c2ccc(F)cc2)CC1`: the growth in assay [1] (25 µM) is 101%; in assay [1] (100 µM), 100%; in assay [2] (25 µM), 7.07% (active); in assay [2] (100 µM) it was 64.9%.

In the case of `O=C(NCCCNc1nc(Nc2ccc(N3CCOCC3)cc2)ncc1C1CC1)C1CCC1`, the growth in assay [1] (25 µM) is 93.4%; in assay [1] (100 µM), 95%; in assay [2] (25 µM) it was 101%; in assay [2] (100 µM), 72.1%.

Take `FC(F)(F)c1ccnc(Nc2cn3cc(-c4ccc(N5CCOCC5)nc4)ccc3n2)n1`: the growth was 91.1% in assay [1] (25 µM), 92.1% in assay [1] (100 µM), 73.7% in assay [2] (25 µM) and 132% in assay [2] (100 µM).

Consider `Clc1ccc2c(N3CCN(CCCN4CCN(c5ccnc6cc(Cl)ccc56)CC4)CC3)ccnc2c1`, for which the growth in assay [1] (25 µM) is 104%; in assay [1] (100 µM), 101%; in assay [2] (25 µM), 95.9%; in assay [2] (100 µM) it was 86.7%.

In the case of `CO[C@H]1C[C@H](O[C@H]2[C@H](C)O[C@@H](O[C@@H]3/C(C)=C/C[C@@H]4C[C@@H](C[C@]5(C=C[C@H](C)[C@@H](C6CCCCC6)O5)O4)OC(=O)[C@@H]4C=C(C)[C@@H](O)[C@H]5OC/C(=C\C=C\[C@@H]3C)[C@]54O)C[C@@H]2OC)O[C@@H](C)[C@@H]1O`, the growth is 93.1% in assay [1] (25 µM), 88.5% in assay [1] (100 µM), 101% in assay [2] (25 µM) and 125% in assay [2] (100 µM).

Consider `CCOCCCNc1nc2cc(OC)c(OC)cc2c2nc(-c3ccccc3)nn12`, for which the growth in assay [1] (25 µM) is 93.1%; in assay [1] (100 µM) it was 89.3%; in assay [2] (25 µM) it was 95.5%; in assay [2] (100 µM), 120%.

As for `CCOC(=O)NCCOc1cnn(Cc2ccccc2)c(=O)c1`, the growth is 91.1% in assay [1] (25 µM), 101% in assay [1] (100 µM), 100% in assay [2] (25 µM) and 97.3% in assay [2] (100 µM).

Consider `Cc1cccnc1-c1noc(-c2ccccc2)n1`, for which the growth in assay [1] (25 µM) was 99.3%; in assay [1] (100 µM) it was 98%; in assay [2] (25 µM), 49.2%; in assay [2] (100 µM), 87.4%.

`CC1(O)CN(C(=O)c2cccc(NC(=O)c3ccc(Nc4ccccn4)cc3)c2)C1`: the growth is 106% in assay [1] (25 µM), 107% in assay [1] (100 µM), 55.8% in assay [2] (25 µM) and 141% in assay [2] (100 µM).

`O=C(Nc1cnc2ccccc2c1)c1ccccc1C(=O)c1ccc(F)cc1`: the growth in assay [1] (25 µM) was 88.2%; in assay [1] (100 µM) it was 95.5%; in assay [2] (25 µM), 92.9%; in assay [2] (100 µM), 91.8%.

For `c1ccc(CCc2nc3cccnc3n2C2CCN(C3CCN(Cc4ccccc4)CC3)CC2)cc1`, the growth is 86.3% in assay [1] (25 µM), 49.8% in assay [1] (100 µM), 63.2% in assay [2] (25 µM) and 5.59% (active) in assay [2] (100 µM).

For the molecule `Cc1ncc([N+](=O)[O-])n1CC(C)O` (stereo not given), the growth in assay [1] (25 µM) is 93.4%; in assay [1] (100 µM) it was 100%; in assay [2] (25 µM), 120%; in assay [2] (100 µM) it was 128%.

For `O=C(c1ccc(Nc2nccc(-c3ccc(Cl)cc3)n2)cc1)N1CCS(=O)(=O)CC1`, the growth in assay [1] (25 µM) was 80.5%; in assay [1] (100 µM), 98.8%; in assay [2] (25 µM), 76.8%; in assay [2] (100 µM), 81.3%.

In the case of `CC(C)Oc1cccc(-c2ccc3nc(Nc4ncccc4N(C)C)cn3c2)n1`, the growth in assay [1] (25 µM) is 88.2%; in assay [1] (100 µM), 93.4%; in assay [2] (25 µM), 124%; in assay [2] (100 µM), 84.6%.

Consider `C=CCNc1nc(NCC=C)nc(N2CCN(C(c3ccc(F)cc3)c3ccc(F)cc3)CC2)n1`, for which the growth in assay [1] (25 µM) is 105%; in assay [1] (100 µM), 91.3%; in assay [2] (25 µM) it was 91.8%; in assay [2] (100 µM) it was 83.9%.

`CS(=O)(=O)N1CCC(NC(=O)c2cc3ccc(C(F)(F)F)cc3[nH]2)CC1`: the growth in assay [1] (25 µM) is 90.8%; in assay [1] (100 µM), 84.8%; in assay [2] (25 µM), 101%; in assay [2] (100 µM), 109%.

As for `Nc1nc(NC2CC2)c2ncn([C@H]3C=C[C@@H](CO)C3)c2n1`, the growth in assay [1] (25 µM) was 94.3%; in assay [1] (100 µM), 107%; in assay [2] (25 µM), 97%; in assay [2] (100 µM), 83.8%.

In the case of `CCC(C)(C)n1nnnc1C(c1cc2ccc(C)cc2[nH]c1=O)N1CCN(c2ccccc2)CC1` (stereo not given), the growth in assay [1] (25 µM) was 86%; in assay [1] (100 µM) it was 84.3%; in assay [2] (25 µM) it was 76.6%; in assay [2] (100 µM), 91.7%.

`Cc1cccnc1Nc1cn2cc(-c3cccc(OCC(F)(F)F)n3)ccc2n1`: the growth in assay [1] (25 µM) is 96.5%; in assay [1] (100 µM), 86.9%; in assay [2] (25 µM), 119%; in assay [2] (100 µM), 8.06% (active).

As for `Clc1ccc(Nc2nc3cnc(NC4CC4)nc3n2C2CCNCC2)cc1Cl`, the growth in assay [1] (25 µM) is 76.9%; in assay [1] (100 µM), 91.4%; in assay [2] (25 µM), 73.7%; in assay [2] (100 µM), 73%.

Turning to `COc1ccc2c(O[C@@H]3C[C@H]4C(=O)N[C@]5(C(=O)NS(=O)(=O)C6CC6)C[C@H]5/C=C\CCCCN(C)C(=O)[C@@H]4C3)cc(-c3nc(C(C)C)cs3)nc2c1C`, the growth in assay [1] (25 µM) is 103%; in assay [1] (100 µM), 100%; in assay [2] (25 µM), 87.1%; in assay [2] (100 µM), 74.8%.

`Cc1ccc(C(=O)Nc2ccc(CN3CCN(C)CC3)c(C(F)(F)F)c2)cc1C#Cc1cnc2cccnn12`: the growth is 20.7% in assay [1] (25 µM), -2.57% (active) in assay [1] (100 µM), 16.4% (active) in assay [2] (25 µM) and 10.5% (active) in assay [2] (100 µM).

For the molecule `O=C1NCN(c2ccccc2)C12CCN(CCCC(c1ccc(F)cc1)c1ccc(F)cc1)CC2`, the growth in assay [1] (25 µM) was 3.66% (active); in assay [1] (100 µM), 14.7% (active); in assay [2] (25 µM), 7.29% (active); in assay [2] (100 µM), 5.27% (active).

With `FC(F)(F)CNc1ncc2nc(Nc3cc(Cl)cc(Cl)c3)n(C3CCNCC3)c2n1`, the growth was 104% in assay [1] (25 µM), 107% in assay [1] (100 µM), 70.4% in assay [2] (25 µM) and 4.54% (active) in assay [2] (100 µM).

On to `CCNCc1cc(Nc2ccnc3cc(Cl)ccc23)ccc1O`, for which the growth was 48.5% in assay [1] (25 µM), 16.4% (active) in assay [1] (100 µM), 37% in assay [2] (25 µM) and 2.65% (active) in assay [2] (100 µM).

Turning to `COc1c(C)c2c(c(O)c1C/C=C(\C)CCC(=O)O)C(=O)OC2`, the growth is 102% in assay [1] (25 µM), 107% in assay [1] (100 µM), 88% in assay [2] (25 µM) and 94.6% in assay [2] (100 µM).

Turning to `C[C@H]1O[C@@H](O[C@H]2[C@@H](O)C[C@H](O[C@H]3[C@@H](O)C[C@H](O[C@H]4CC[C@@]5(C)[C@H](CC[C@@H]6[C@@H]5C[C@@H](O)[C@]5(C)[C@@H](C7=CC(=O)OC7)CC[C@]65O)C4)O[C@@H]3C)O[C@@H]2C)C[C@H](O)[C@@H]1O`, the growth in assay [1] (25 µM) was 99.5%; in assay [1] (100 µM) it was 106%; in assay [2] (25 µM) it was 82.1%; in assay [2] (100 µM), 90.8%.

Take `NC(=O)c1nc(F)cnc1O`: the growth is 114% in assay [1] (25 µM), 102% in assay [1] (100 µM), 83.1% in assay [2] (25 µM) and 84.1% in assay [2] (100 µM).

`Cc1cc2ncc(C(=O)NCC(C)(C)NCC(=O)N3CCC[C@H]3C#N)cn2n1`: the growth in assay [1] (25 µM) is 105%; in assay [1] (100 µM), 102%; in assay [2] (25 µM), 82.4%; in assay [2] (100 µM) it was 84.8%.

Consider `CCN1CCC(c2cc(C)c3nc(-c4cc5c(C)nc(C)cn5n4)cc(=O)n3c2)CC1`, for which the growth in assay [1] (25 µM) is 104%; in assay [1] (100 µM), 107%; in assay [2] (25 µM) it was 80.2%; in assay [2] (100 µM), 89.8%.

On to `O=C(NCc1ccco1)c1ccc2[nH]c(COc3ccc(C45CC6CC(CC(C6)C4)C5)cc3)nc2c1`, for which the growth in assay [1] (25 µM) was 97.5%; in assay [1] (100 µM), 84.5%; in assay [2] (25 µM) it was 87.5%; in assay [2] (100 µM), 168%.

As to `CCC(C)n1ncn(-c2ccc(N3CCN(c4ccc(OCC5COC(Cn6cncn6)(c6ccc(Cl)cc6Cl)O5)cc4)CC3)cc2)c1=O` (stereo not given), the growth is 37.2% in assay [1] (25 µM), 81.1% in assay [1] (100 µM), 5.47% (active) in assay [2] (25 µM) and 4.46% (active) in assay [2] (100 µM).

For the molecule `CCC(CC)COC(=O)[C@H](C)NP(=O)(OC[C@H]1O[C@@](C#N)(c2ccc3c(N)ncnn23)[C@H](O)[C@@H]1O)Oc1ccccc1` (stereo not given in full), the growth in assay [1] (25 µM) was 109%; in assay [1] (100 µM), 96.3%; in assay [2] (25 µM), 95.1%; in assay [2] (100 µM) it was 85.7%.

As for `CN(C)CCOc1ccc2nc(-c3cccc(OCc4ccccc4)c3)[nH]c2c1C#N`, the growth was 50.2% in assay [1] (25 µM), 11.4% (active) in assay [1] (100 µM), 4.87% (active) in assay [2] (25 µM) and 5.16% (active) in assay [2] (100 µM).
